Results on eight compounds are retold here after PubChem BioAssay (NCI).

Assay in all cases: NCI-60 one-dose screen, 48 h (100 = growth as untreated, 0 = no growth, -100 = all killed)
Common to all, as to conditions: 10 µM

For test [1], the system named is NCI-H23 lung.
Test [2] relates to NCI-H226 lung.
For test [3], the system named is HOP-62 NSCLC.
The subject of test [4] is NCI-H460 lung.
Test [5] deals with NCI-H522 lung.
For test [6], the system named is A549/ATCC NSCLC.
The subject of test [7] is 786-0 renal.
In test [8] the test system is COLO 205 colon.
Test [9] relates to DU-145 prostate.
Test [10] has as its system K-562 leukemia.
Test [11] has as its system MALME-3M melanoma.
For test [12], the system named is MDA-MB-231 breast.
Test [13] relates to RXF 393 renal.
Test [14] concerns SF-268 CNS.
Test [15] concerns SF-295 CNS.
For test [16], the system named is SF-539 CNS.
Test [17] relates to UACC-257 melanoma.
Test [18] has as its system M14 melanoma.

The structures appear in SMILES notation. Compounds without any hit were thinned out: in the full panel of roughly 83,000, 20% have a hit.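 96-well plates, one dose, 48 hours. Percent growth reported; active if below 10.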 Values without a mark were called inactive. Calls of active or inactive are those of the source.

Turning to `COc1cc2cc(Oc3ccc(NC(=O)c4ccc(Cl)c(C(F)(F)F)c4)cc3)c(C)nc2cc1OC`, the growth in test [1] is 12.5%; in test [2] it was 25.5%; in test [3], 73.1%; in test [4], 19.7%; in test [5], 20.3%; in [6], 13.8%. For the same compound, the growth in [7] was 32.2%; in test [8] it was 33.1%; in [9] it was 43%; in test [10] it was 14.8%; in test [11] it was 37.2%; in test [12], 48.3%. The growth in test [13] was 50.8%; in test [14], 56.1%; in [15], 7.81% (active); in [16], 57.3%; in test [17], 36.8%; in [18], 18.4%.

As to `Brc1ccc2c(c1)-c1ccccc1C1=NCCN12`, the growth in [1] was -8.64% (active); in test [2], -14.2% (active); in test [3], -24.3% (active); in test [4] it was -47.4% (active); in test [5] it was -61.9% (active); in test [6], -18.8% (active). Besides, the growth in test [7] was -32.7% (active); in test [8], -54% (active); in test [9], -21.1% (active); in test [10] it was 4.71% (active); in [11], -31.5% (active); in [12], -7.62% (active). For the same compound, the growth was -62.6% (active) in test [13]; -2.39% (active) in test [14]; -50.7% (active) in test [15]; -1.45% (active) in test [16]; -23.9% (active) in [17]; -51.8% (active) in test [18].

Take `COc1ccc(Nc2cnc3cc(NS(=O)(=O)c4ccc(C)cc4)ccc3n2)cc1`: the growth in [1] was 86.5%; in test [2], 94%; in test [3] it was 79%; in [4] it was 84.4%; in test [5], 36.1%; in [6] it was 66.2%. Also, the growth in [7] is 97%; in test [8] it was 96.4%; in test [9], 102%; in [10] it was 24.2%; in test [11] it was 74.1%; in [12], 67.6%. The growth in test [13] was 100%; in test [14] it was 88.1%; in [15] it was 75%; in [16] it was 80.9%; in [17] it was 73.3%; in test [18], 75.8%.

Consider `NC1=NC(c2ccccc2)C2=C(N1)/C(=C/c1ccccc1)CCC2` (centres undefined), for which the growth in test [1] is 78.1%; in test [2], 109%; in [3], 114%; in test [4] it was 98.9%; in [5], 48.4%; in test [6], 87%. The growth in [7] was 101%; in test [8], 112%; in test [9], 117%; in test [10], 76.4%; in test [11], 103%; in test [12], 101%. Besides, the growth in [13] was 101%; in test [14] it was 91.7%; in test [15], 95%; in [16], 92.8%; in test [17], 83.8%; in [18] it was 61.9%.

With `COc1ccc2c(c1)C(=O)/C(=C/c1ncc([N+](=O)[O-])n1C)O2`, the growth was -5.43% (active) in test [1]; -24.6% (active) in test [2]; -27% (active) in [3]; -42.6% (active) in test [4]; -51.5% (active) in [5]; -27.8% (active) in test [6]. The growth in test [7] is -26.3% (active); in [8] it was -47.5% (active); in test [9] it was -13.6% (active); in test [10], 1.52% (active); in [11] it was -56.2% (active); in [12], -18.1% (active). For the same compound, the growth in [13] was -54.4% (active); in [14], -39.7% (active); in test [15], -18.4% (active); in test [16], -29.4% (active); in test [17], -43.9% (active); in test [18], -37.7% (active).

For `Cc1n[nH]c(C)c1N=Nc1cccc2c1C(=O)c1ccccc1C2=O`, the growth is 84.7% in [1]; 87.4% in test [2]; 96.9% in [3]; 96.5% in test [4]; 86.7% in test [5]; 105% in test [6]. Moreover, the growth is 101% in test [7]; 104% in [8]; 101% in [9]; 85.6% in [10]; 124% in test [11]; 82.4% in [12]. Moreover, the growth in [13] was 87.6%; in [14], 96.5%; in test [15], 99.4%; in test [16] it was 90.3%; in test [17], 111%; in [18] it was 106%.

In the case of `COC1OC(COS(=O)OC)C(O)C(O)C1OS(=O)OC` (centres undefined), the growth is 101% in test [1]; 95.7% in [2]; 104% in [3]; 101% in test [4]; 98.5% in test [5]; 103% in test [6]. The growth in test [7] was 106%; in test [8] it was 110%; in test [9] it was 99.5%; in test [10], 102%; in test [11] it was 97.1%; in test [12] it was 103%. Besides, the growth in test [13] is 111%; in test [14], 103%; in [15], 103%; in test [16] it was 98.3%; in test [17], 99.5%; in test [18], 96.6%.

Turning to `CC(=O)Oc1cc(OC(C)=O)c2ccccc2c1OC(C)=O`, the growth in test [1] is 70.8%; in [2] it was 88.4%; in test [3], 90%; in test [4], 86.6%; in test [5], 68.2%; in test [6], 82.5%. Besides, the growth in [7] was 103%; in [8], 92.9%; in test [9] it was 67%; in test [10], 70.5%; in test [11] it was 67.3%; in [12], 67.7%. Also, the growth in test [13] was 93.1%; in [14], 87.9%; in [15] it was 103%; in test [16], 100%; in test [17] it was 81.4%; in test [18], 84.1%.
